# Reference: PubChem BioAssay (NCATS)
# Results filed as inconclusive are left out. A call without a number means that no potency is given here. Activity calls are given as the source filed them. Calls follow the shape of the full dose curve.
# Assay: Cytotoxicity counterscreen for inhibitors of SARS-CoV-2 cell entry (AID 1645845); also: nearly all actives have a fitted effect of over 50% in size
# Settings: cell viability (SARS-CoV-2 entry assay cells); series mostly up to 57.1 µM
# Outline: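 48 h compound treatment (after 1 h preincubation), HEK293-ACE2 cells, 37 C/5% CO2; ATP luminescence endpoint; normalized to cell wells and media blanks.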
# Potency is read from the fitted curve at half-maximal effect.
row,Compound,Potency
1,CC(C)(C)C(=O)CN1C(=O)[C@H](NC(=O)Nc2cccc(C(=O)O)c2)CN(C2CCCCC2)c2ccccc21,inactive
2,Cc1cc(N2CCOCC2)ccc1Nc1nc(NC2CCCCC2)c2[nH]cnc2n1,inactive
3,NC(=S)N/N=C/c1ncccc1N,inactive
4,COc1cc(N2CCC(N(C)C)CC2)ccc1Nc1ncc(Cl)c(Nc2ccccc2P(C)(C)=O)n1,15.8 µM (active)
5,CN(C)C/C=C/C(=O)Nc1cc2c(Nc3ccc(F)c(Cl)c3)ncnc2cc1O[C@H]1CCOC1,inactive
6,NC(=O)c1cnc2[nH]ccc2c1NC1C2CC3C[C@H]1CC(O)(C3)C2 (some centres undefined),inactive
7,Cn1cncc1C(N)(c1ccc(Cl)cc1)c1ccc2c(c1)c(-c1cccc(Cl)c1)cc(=O)n2C (centres undefined),8.91 µM (active)
8,CN1CCN(CCCNc2ncc(Cl)c(-c3cc4c(C(=O)NC5CC5)cccc4s3)n2)CC1,inactive
9,CNc1nc(-c2ccc3c(N)n[nH]c3c2)cc(N2C[C@@H](C(=O)NC3CCCCC3)CC[C@H]2C)n1,inactive
10,Cc1cccc(-c2[nH]ncc2-c2ccc(F)c(-c3cnn(CCO)c3)c2)n1,inactive
11,CN(C)C1CCN(C(=O)c2ccc(NC(=O)Nc3ccc(-c4nc(N5CCOCC5)nc(N5CCOCC5)n4)cc3)cc2)CC1,1.12 µM (active)
12,CN1C(=O)c2sccc2N(C)c2nc(Nc3ccc(S(N)(=O)=O)cc3)ncc21,inactive
13,NC(CC1c2ccccc2Oc2ccccc21)(C(=O)O)C1CC1C(=O)O (centres undefined),inactive
14,CN1CCN(c2ccc(-c3cccc(CN4CCOCC4)c3)cc2NC(=O)c2c[nH]c(=O)cc2C(F)(F)F)CC1,inactive
